Compound activity from PubChem.
Most compounds without a hit are left out; they make up all but 6.5% or so of the library.
VACV mCherry inh: vaccinia inhibition (mCherry reporter). Potency, µM (doses to about 36.5 µM), for inactives: at the highest dose activity change, negative = inhibition, hits mostly inhibitors. 310,000 compounds, 0.63% hits. Vaccinia virus mCherry reporter infection, fluorescence; calls by dose curve; tested in A549 cells; further: potency means the concentration at half of the fitted maximal effect; nearly all actives have a fitted effect of over 35% in size
Lassa entry inh: blocks Lassa virus binding to or entry into cells; Lassa virus pseudotype entry inhibition, cell reporter; Potency, µM (series often up to 37.9 µM), inactives show top-dose activity change, negative = inhibition, usual class: inhibitors; 300,000 compounds, 1.2% hits; calls by dose curve; tested in HEK293 cells; further: potency means the concentration at half of the fitted maximal effect; nearly all actives have a fitted effect of over 50% in size
HCMV antiviral: human cytomegalovirus inhibition; HFF cells, HCMV-luciferase reporter, 72 h; stronger effect = lower value; activity change, negative = inhibition, % at 57.5 µM; 410,000 compounds, 4.5% hits; in the data active means activity change below about -60%; inconclusive means no clear call, values can overlap the other calls; inactive means above about -39%
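Screen run at 2 compound doses on HFFs infected with reporter HCMV, MOI 1 PFU/cell. Luciferase activity from cell lysates at 72 h post infection gave inhibition relative to buffer-only and Salinomycin wells.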
MARV entry inh: inhibitors of Marburg virus binding or cell entry | Marburg virus pseudotyped entry inhibition, cell reporter | Potency, µM (doses to about 37.8 µM), for inactives: top-dose activity change, negative = inhibition, usual class: inhibitors | 300,000 compounds, 1.8% hits; calls by dose curve; tested in HEK293 cells; further: potency means the concentration at half of the fitted maximal effect
Vaccinia Venus: vaccinia inhibition (Venus reporter); Vaccinia virus Venus reporter expression, fluorescence; AID 720580; Potency, µM (top dose mostly 36.5 µM), for inactives: at the highest dose activity change, negative = inhibition, hits mostly inhibitors; 330,000 compounds, 0.46% hits; calls by dose curve; tested in A549 cells; further: potency means the concentration at half of the fitted maximal effect; nearly all actives have a fitted effect of over 30% in size
FMDV antiviral: blocks foot and mouth disease virus; FMDV antiviral cell-based qHTS; Potency, µM (series often up to 57.9 µM), without a hit: at the top dose activity change, negative = inhibition, hits mostly inhibitors; 410,000 compounds, 1.2% hits; AID 1159524; calls by dose curve; tested in HEK293T cells; further: read-out not given here; potency means the concentration at half of the fitted maximal effect; nearly all actives have a fitted effect of over 45% in size
Numbers without * were called inactive; i = inactive; ? = inconclusive; . = no result shown; [ ] = remark or other dose. On the % scale 0 is the no-effect control and ±100 the full control effect.

SMILES | VACV mCherry inh | Lassa entry inh | HCMV antiviral | MARV entry inh | Vaccinia Venus | FMDV antiviral
O=C(CCCn1ccc2cc(S(=O)(=O)N3CCCC3)ccc21)NCc1ccc(Cl)cc1 | -26%[7.34 µM] | ? | -87* | . | -29%[7.34 µM] | ?
Cc1nn(Cc2ccccc2)c(Cl)c1C(=O)Nc1ccc(OC(F)(F)F)cc1 | -19% | -22% | -69* | -1% | -29% | -26%
CCOC(=O)c1cc2c(C)n(-c3ccc(C)cc3)c(C)c2ccc1=O | . | ? | -96* | 26µM* | . | -37%
COC(=O)C1=C(C(=O)OC)[C@@H]2N(Cc3ccccc3)c3ccccc3[C@@]23C[C@@H](C(=O)OC)N(C(=O)c2ccc(Br)cc2)C3=N1 | ? | . | . | . | 10µM* | ?
COc1ccc(CNC2C[C@H]3CCCC(=O)N4CC[C@@H](C2)[C@@H]34)cc1 (stereo partly specified) | i | . | 6 | . | -12% | -3%
Cc1cccc(CS(=O)(=O)c2nnc([C@H](Cc3ccccc3)NC(=O)OC(C)(C)C)o2)c1 | . | -10% | . | 16µM* | . | 32µM*
Cc1nn(-c2ccc(Cl)cc2)c2[nH]c(CCl)cc(=O)c12 | i | 13% | -3 | -12%[46.1 µM] | -8% | -12%
O=c1[nH]c2ccccc2n1C1CCN(C(c2ccccc2OC(F)(F)F)c2nnnn2Cc2ccccc2)CC1 (stereo unspecified) | -9% | . | -69* | . | -26% | ?
COc1ccc2[nH]c3c(c2c1)CCN=C3C | i | . | -92* | . | -21% | -7%
CSc1nc(N)nc2c1ncn2CC(=O)NCCCc1ccccc1 | i | . | -23 | . | -24% | -17%
CC1C(C)N(C(=O)CCCl)c2ccccc2N1C(=O)CCCl (stereo unspecified) | ? | -8%[46.1 µM] | -39 | -16%[46.1 µM] | ? | -14%
Cc1cccn2c(=O)c3cc(C(=O)NC4CCCC4)c(=N)n(Cc4ccc(F)cc4)c3nc12 | -5%[7.34 µM] | . | -16 | . | 9%[7.34 µM] | -12%
CC(=O)c1c(NC(=O)c2ccccc2)[nH]c(-c2ccccc2)nc1=S | -8% | -3%[46.1 µM] | -84* | 3%[46.1 µM] | 5% | -9%
COc1cccc(C(=O)OCCNC(=O)c2cccnc2)c1 | -24% | 20% | -2 | 14%[46.1 µM] | -11% | -9%
CC1CCCCC1NC(=O)CSc1nnc(-c2ccco2)n1C (stereo unspecified) | -21% | 12% | 21 | ? | -13% | -19%
CC1CCc2nc(N)c(C#N)c(-c3cccnc3)c2C1 (stereo unspecified) | i | . | -66* | . | -8% | ?
CN(C)CCNc1ccc(CO)c2sc3ccc(O)cc3c(=O)c12 | ? | 1µM* | -97* | 0.89µM* | ? | -16%
C=CCn1c(SC)nccc1=O | i | 16%[46.1 µM] | -11 | 14%[46.1 µM] | -2% | -6%
Cc1ccccc1NC(=O)Cn1cc(C(=O)c2ccco2)c2ccccc21 | -18% | -3%[46.1 µM] | -10 | -7%[46.1 µM] | -8% | -20%
CCN(CC(O)Cn1c2ccccc2c2ccccc21)S(=O)(=O)c1ccc(C)cc1 (stereo unspecified) | . | ? | 12 | ? | . | -8%
COc1ccc(-n2ccnc2SCC(=O)c2c(N)n(C3CC3)c(=O)[nH]c2=O)cc1 | -2% | . | 63 | . | -10% | -21%
Cc1ccc(C(OCCN(C)C)c2cccc(C(F)(F)F)c2)cc1 (stereo unspecified) | -8% | ? | ? | 21µM* | -15% | -29%
FCCCOc1ccc(-c2nccc(-c3ccccn3)n2)cc1 | . | . | 142 | . | . | 51%
O=[N+]([O-])c1nn(-c2ccc3c(c2)OCCO3)n(O)c1=Nc1ccccc1 | -14% | 7.1µM* | -95* | 1.5µM* | -10% | 7.9µM*
COc1ccc([C@H]2NC(=O)C[C@@H]2C(=O)N2CCOCC2)cc1 | . | . | -11 | . | . | .
SMILES | VACV mCherry inh | Lassa entry inh | HCMV antiviral | MARV entry inh | Vaccinia Venus | FMDV antiviral
CN(C)c1ccc(/C=C/c2ccnc3ccccc23)c(F)c1 | i | . | . | . | 15% | .
Cc1ccc(S(=O)(=O)NCCC(=O)NC2CCC(C)CC2)cc1 (stereo unspecified) | . | . | -17 | . | . | -4%
CCn1c(=O)[nH]c2cc(C(=O)N3CCN(c4ccccc4)CC3)ccc2c1=O | . | -6% | 113 | 11% | . | 12%
Cc1cccn2c(=O)c3cc(C(=O)NC4CCCCC4)c(=N)n(Cc4ccccc4)c3nc12 | i | ? | -61* | -16%[46.1 µM] | -8% | -21%
CC(C)CC(=O)NC(NC(=S)Nc1cccc2cccnc12)C(Cl)(Cl)Cl (stereo unspecified) | . | ? | ? | 14µM* | ? | -9%
COC(=O)c1c(NC(=O)/C=C/C(=O)O)sc(Cc2ccccc2)c1C | -27% | -6% | . | 11µM* | -13% | ?
O=C(NCc1ccccn1)[C@H]1[C@H](CO)[C@H]2Cn3c(cccc3=O)[C@@H]1N2CC1CCCCC1 | . | . | -1 | . | . | .
CCOC(=O)c1c(C)[nH]c(C)c1S(=O)(=O)NCC(=O)Nc1ccc(C)cc1C | -13% | ? | 1 | . | -3% | 31%
CCOC(=O)c1nn(-c2ccc(Br)cc2)cc1C(=O)c1cccc2ccccc12 | . | ? | -26 | 5.8µM* | . | 43%
O=C(Cn1c(=O)n(-c2ccc(Cl)cc2)c(=O)c2c3c(sc21)CCCCC3)Nc1cccc(Cl)c1 | -6% | 0%[46.1 µM] | 20 | ? | 0% | ?
CCc1nc2ccc(C(=O)NCCOc3ccc(OC)cc3)cn2c1N(CCC(C)C)CCN(C)C | i | . | -20 | . | -18% | ?
CCn1c(C(=O)N2CCC(C(=O)N3CCN(c4ccc(OC)cc4)CC3)CC2)cc2sccc21 | -11% | . | -25 | 5%[46.1 µM] | -15% | ?
Cc1ccc2c(c1)[nH]c1c(N3CCN(Cc4ccccc4)CC3)ncnc12 | ? | 21µM* | -85* | 16µM* | ? | .
COC(=O)CS(=O)(=O)c1nnc([C@H](Cc2ccccc2)NC(=O)OC(C)(C)C)o1 | -23% | ? | 79 | ? | 3% | 32µM*
CCN(CC)c1ccc(/C=N/Nc2nc3ccccc3[nH]2)cc1 | . | 8.2µM* | . | 8.2µM* | . | -44%
COC(=O)c1ccc(-c2nc(O)c(C)s2)cc1 | i | 23%[46.1 µM] | -65* | 2%[46.1 µM] | -8% | 8%
Cc1nc(NS(=O)(=O)c2ccccc2)sc1C(=O)NNS(=O)(=O)c1ccccc1 | -12% | 14%[46.1 µM] | -5 | 18%[46.1 µM] | 19% | 15%
O=C(COC(=O)c1ccccc1Cl)NC(=O)NCc1ccccc1 | -5% | 8.2µM* | 33 | -1% | -17% | 24%
CCc1cccc(C)c1NC(=O)C(CC)n1ncn2c(cc3cc(C)ccc32)c1=O (stereo unspecified) | -4% | 14%[46.1 µM] | -2 | 13%[46.1 µM] | -2% | -3%
C[C@]12CCCCCC3=CC(=O)C=C[C@@]31OC(=O)CC2 | . | . | 6 | . | . | .
CCN1CCN(c2ccc(S(=O)(=O)N3CCCCC3)cc2NC(=O)/C=C/c2ccc(OC(F)F)cc2)CC1 | ? | 6.3µM* | -29 | ? | ? | -17%
CCCCCc1c(-c2ccccc2)ncn1CCc1ccccc1OC | -6% | . | ? | . | 3% | -7%
Nc1ncnc2c1nc(-c1ccccc1)n2C1OC(CO)C(O)C1O (stereo unspecified) | 6% | . | 11 | . | 0% | -9%
COc1ccc2oc(=O)c(C(=O)N3CCN(c4cc(Cl)ccc4Cl)CC3)cc2c1 | 1% | -1%[46.1 µM] | -8 | -2%[46.1 µM] | -4% | -11%
